Test results from PubChem BioAssay (NCI).
About 83,000 compounds went through this panel and 20% of them were active in at least one assay; those are over-represented in the sample as a whole.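 Single-concentration screen, 48 h exposure, 96-well plates. Endpoint: percent growth. Below 10 = active.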 Unmarked numbers belong to inactive results. Activity calls are given as the source filed them.

Each compound was assayed on MCF7 breast (assay: NCI-60 one-dose screen, 48 h (100 = growth as untreated, 0 = no growth, -100 = all killed)). Settings: 10 µM unless noted.
Compound `CCN(CC)Cc1cc(Nc2ccnc3cc(Cl)ccc23)ccc1O` has a growth of 86.9%. For `Cc1ccc(-c2nc3nc(-c4ccccc4)nc(N4CCCN(S(C)(=O)=O)CC4)c3o2)cc1`, the growth was 65.1%. For `CCCCCN(CCCCC)CC(O)c1cc(C)c2ccc3cc(C(C)C)ccc3c2c1` (stereo unspecified), the growth was -86.2% (active). Work on `NC(N)=NS(=O)(=O)c1ccc(NC2=C(I)C(=O)c3ncccc3C2=O)cc1` yielded a growth of 97.9%. In the case of `O=C1/C(=C\c2ccccn2)c2ccccc2N1c1c(Cl)cccc1Cl`, the growth is reported as 2.29% (active). In the case of `CCCCNC(=O)Oc1ccc(/C(=C(/C)Cc2ccc(OC)cc2)c2ccc(OCCN3CCCCC3)cc2)cc1`, the growth is reported as 26.9%. Compound `O=C(/C=C/c1ccc(Cl)cc1)c1cccc(OCCCOc2cccc(C(=O)/C=C/c3ccc(Cl)cc3)c2)c1` has a growth of 21.1%. `Cc1ccc(/C=C(\C#N)n2nnc3cc(F)c(F)cc32)cc1` gave a growth of 12.6%. For `O=P(O)(O)OCC1OC(n2cnc3c(NCc4ccco4)ncnc32)C(O)C1O` (stereo unspecified), the growth was 0.586% (active). For `O=C(C1=Cc2cc3ccccc3n2Cc2cnnn21)c1ccc(O)cc1`, the growth was 34.3%. In the case of `COc1ccc(-c2nc3c(N)c(CO)cnc3s2)cc1`, the growth is reported as 91%. `COc1ccc2c(c1)c(/C(O)=C1\COC(=O)C1=O)cn2Cc1ccc(F)cc1` gave a growth of 107%. `Cc1ccc(/C=C/C(=O)c2cccc(OCCCOc3cccc(C(=O)/C=C/c4ccc(C)cc4)c3)c2)cc1` was tested, and the growth was 2.54% (active).

Each compound was assayed on HCT-116 colon in the same assay as above. Settings: 10 µM unless noted.
`CCOc1ccc(-n2nc(C(=O)NCc3ccccc3OC)nc2-c2cc(OC)c(OC)c(OC)c2)cc1` was tested, and the growth was 25.3%. Compound `O=C(CCCCCCN1CC(=O)N2[C@H](c3ccc(Br)cc3)c3[nH]c4ccccc4c3C[C@@H]2C1=O)NO` has a growth of 14.8%. In the case of `CCN1C(=O)N(CC)C2Nn3c(s/c(=C\c4ccccc4Br)c3=O)=NC21` (stereo unspecified), the growth is reported as 11.2%. `COC(=O)c1nc(-c2ccccc2)oc1S(=O)(=O)NCC(c1ccc(Cl)cc1)N1CCOCC1` (stereo unspecified) was tested, and the growth was 62.2%. `CC1=C(C(=O)Nc2nc(-c3ccc(Cl)cc3)cs2)[C@H](c2ccc(O)cc2)NC(=O)N1` was tested, and the growth was 95.4%. Work on `COc1ccc(C(=O)c2cc3c(N)c(C(=O)Nc4ccccc4)sc3nc2C)cc1` yielded a growth of 13.4%. With `C#CC#CC#CC#CC#CC#CC#CC#CC[C@@H]1OC[C@@H](COC(=O)O[C@@H](C(=O)O[C@H]2C[C@@]3(O)[C@@H](OC(=O)c4ccccc4)[C@@H]4[C@]5(OC(C)=O)CO[C@@H]5C[C@H](O)[C@@]4(C)C(=O)[C@H](OC(C)=O)C(=C2C)C3(C)C)[C@@H](NC(=O)c2ccccc2)c2ccccc2)O1` the growth was 7.34% (active). For `CNCc1cccc2c1OCCOCCOCCNS(=O)(=O)c1ccc(cc1)-c1cnc(N)c(n1)C(=O)N2`, the growth was 7.19% (active). `CC1(C)OB(O)c2cc(-c3nc4ccc5[nH]ncc5c4c4c3CCCC4)ccc21` gave a growth of 22.7%. Compound `COc1ccc(/C=C2\COc3ccc(O)cc3C2=O)cc1` has a growth of 77.7%. For `CN1C(=O)/C(=C/c2ccc(C(=O)Nc3ncc(Cc4cccc(Cl)c4)s3)cc2)SC1=S`, the growth was 47.5%. Compound `CN(C)c1ccc(-c2nc(-c3ccccc3)c(-c3ccccc3)[nH]2)cc1` has a growth of 86.7%. For `Cc1n[nH]c2ccc(Br)cc2c1=O`, the growth was 98.7%. In the case of `CCOc1cccc(/C=N/NC(=O)c2cccc(Nc3ccnc(C(F)(F)F)c3)c2)c1O`, the growth is reported as 13%. Work on `COc1ccc(CNc2c3ccccc3nc3ccccc23)c(OC)c1` yielded a growth of 12.8%. With `COc1ccc2c(c1)c(-c1nc(-c3c[nH]c4ncccc34)cs1)cn2CCO` the growth was 50.9%. `COc1ccc(C(O)c2cc3c(N)c(C(=O)Nc4cccc(Cl)c4C)sc3nc2C)cc1` (stereo unspecified) was tested, and the growth was 6.73% (active). For `CC1CCN(C(=S)SCC(=O)NC(=O)c2ccccc2)CC1`, the growth was 109%. For `CS(=O)(=O)Nc1cc(-c2ccc3ncc(C#N)c(Nc4ccc(F)c(Cl)c4)c3c2)cnc1Cl`, the growth was 4% (active). `CCN1C(=O)N(CC)C2C1NN=c1s/c(=C3\C(=O)N(CC(C)C)c4ccccc43)c(=O)n12` (stereo unspecified) gave a growth of 11.9%. With `O=C(CI)NC(=O)NC(=O)NCc1ccccc1` the growth was 13.3%. `CCn1cc(CNc2ccc(C(=O)Nc3cc4cc(OC)c(OC)cc4c(C)n3)cc2)cn1` gave a growth of 46.8%. With `C=CCN1C(=O)c2cccc3c(N4CCOCC4)ccc(c23)C1=O` the growth was -25.4% (active).
